Reference: PubChem BioAssay AID602261 (Sanford-Burnham Center for Chemical Genomics, 2012)
The whole screen tested about 360,000 compounds, of which about 2,400 (0.67%) were called active. What follows is part of a selection rich in actives, with near analogues and random picks from the rest. A number with no mark means an inactive call.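 The calls were made as follows: active = compounds whose normalised, plate-corrected inhibition of enzyme fluorescence in the single-dose primary screen is 50% or more; inactive = the rest.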

Biological target: Fatty acid synthase (Homo sapiens) (UniProt P49327)
Sequence (P49327 whole entry, looked up): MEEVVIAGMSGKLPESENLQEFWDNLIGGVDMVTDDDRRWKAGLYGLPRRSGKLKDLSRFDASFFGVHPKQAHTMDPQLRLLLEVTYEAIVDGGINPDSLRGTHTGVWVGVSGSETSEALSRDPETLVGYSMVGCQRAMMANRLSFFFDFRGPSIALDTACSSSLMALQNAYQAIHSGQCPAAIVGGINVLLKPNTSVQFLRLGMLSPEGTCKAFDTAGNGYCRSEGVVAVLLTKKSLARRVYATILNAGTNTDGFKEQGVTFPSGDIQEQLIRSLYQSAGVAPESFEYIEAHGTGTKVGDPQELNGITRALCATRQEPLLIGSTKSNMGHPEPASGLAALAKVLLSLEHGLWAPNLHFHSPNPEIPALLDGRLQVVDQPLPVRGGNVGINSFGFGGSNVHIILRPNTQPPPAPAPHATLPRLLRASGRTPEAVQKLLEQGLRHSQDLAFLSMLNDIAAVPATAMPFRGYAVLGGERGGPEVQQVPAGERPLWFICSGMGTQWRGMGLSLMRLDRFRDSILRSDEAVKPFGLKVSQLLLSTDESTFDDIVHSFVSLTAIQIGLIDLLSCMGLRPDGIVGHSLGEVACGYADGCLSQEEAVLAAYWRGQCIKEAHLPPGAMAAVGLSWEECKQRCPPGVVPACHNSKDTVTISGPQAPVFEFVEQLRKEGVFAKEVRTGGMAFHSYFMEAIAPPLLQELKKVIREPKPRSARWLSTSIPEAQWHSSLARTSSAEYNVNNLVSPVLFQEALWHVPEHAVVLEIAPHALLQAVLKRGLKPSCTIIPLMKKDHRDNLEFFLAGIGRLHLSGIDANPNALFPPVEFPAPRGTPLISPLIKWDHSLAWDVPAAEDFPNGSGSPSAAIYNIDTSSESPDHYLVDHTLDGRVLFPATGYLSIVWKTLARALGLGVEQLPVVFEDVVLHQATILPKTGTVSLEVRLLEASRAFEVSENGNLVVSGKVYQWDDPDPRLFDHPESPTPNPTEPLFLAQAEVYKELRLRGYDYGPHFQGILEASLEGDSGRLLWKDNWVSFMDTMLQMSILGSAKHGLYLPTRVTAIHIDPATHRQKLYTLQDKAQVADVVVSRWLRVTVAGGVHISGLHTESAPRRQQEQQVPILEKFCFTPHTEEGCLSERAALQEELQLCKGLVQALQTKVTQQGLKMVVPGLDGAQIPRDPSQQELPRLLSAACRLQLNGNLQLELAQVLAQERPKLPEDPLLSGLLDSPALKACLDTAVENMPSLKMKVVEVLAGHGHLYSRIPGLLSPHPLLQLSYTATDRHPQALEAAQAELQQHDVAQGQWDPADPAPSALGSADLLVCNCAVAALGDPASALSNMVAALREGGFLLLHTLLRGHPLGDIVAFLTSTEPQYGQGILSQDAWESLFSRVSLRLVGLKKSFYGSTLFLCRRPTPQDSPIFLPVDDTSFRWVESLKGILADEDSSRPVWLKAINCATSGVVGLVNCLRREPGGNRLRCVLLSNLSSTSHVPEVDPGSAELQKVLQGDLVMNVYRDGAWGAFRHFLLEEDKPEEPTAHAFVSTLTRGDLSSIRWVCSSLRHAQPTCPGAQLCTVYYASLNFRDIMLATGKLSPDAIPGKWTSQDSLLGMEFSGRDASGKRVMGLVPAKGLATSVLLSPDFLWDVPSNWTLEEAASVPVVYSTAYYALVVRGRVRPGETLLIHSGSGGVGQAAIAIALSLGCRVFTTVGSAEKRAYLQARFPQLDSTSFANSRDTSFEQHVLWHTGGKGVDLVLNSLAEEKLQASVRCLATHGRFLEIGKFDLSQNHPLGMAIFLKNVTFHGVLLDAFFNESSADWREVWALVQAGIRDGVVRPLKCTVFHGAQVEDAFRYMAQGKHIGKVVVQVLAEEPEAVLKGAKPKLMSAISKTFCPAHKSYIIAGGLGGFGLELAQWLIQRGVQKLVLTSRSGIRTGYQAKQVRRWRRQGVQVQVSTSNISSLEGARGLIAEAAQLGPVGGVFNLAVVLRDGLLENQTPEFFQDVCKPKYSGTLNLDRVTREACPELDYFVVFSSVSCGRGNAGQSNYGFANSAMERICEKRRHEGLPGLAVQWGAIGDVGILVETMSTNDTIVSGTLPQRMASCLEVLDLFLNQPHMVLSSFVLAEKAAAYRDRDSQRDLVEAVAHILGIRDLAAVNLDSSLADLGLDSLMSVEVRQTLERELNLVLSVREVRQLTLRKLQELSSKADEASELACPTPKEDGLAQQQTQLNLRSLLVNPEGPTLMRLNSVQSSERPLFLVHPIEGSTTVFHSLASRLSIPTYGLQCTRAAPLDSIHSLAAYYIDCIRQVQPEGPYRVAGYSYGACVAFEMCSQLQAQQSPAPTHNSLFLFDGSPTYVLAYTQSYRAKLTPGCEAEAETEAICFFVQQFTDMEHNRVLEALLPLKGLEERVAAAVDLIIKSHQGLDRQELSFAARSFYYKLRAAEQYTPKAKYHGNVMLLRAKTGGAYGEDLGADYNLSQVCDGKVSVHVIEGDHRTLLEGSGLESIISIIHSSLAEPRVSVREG
Experiment: inhibition of human FAS-TE enzyme activity – biochemical, fluorescence intensity, uHTS, primary screen (AID 602261);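 also: 0% = DMSO with enzyme and 100% = substrate without enzyme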
Settings: recombinant FAS-TE, OMFH fluorogenic substrate, fluorescence endpoint; at 15 µM; hits give high values

Row | SMILES | inhibition
1 | O=C(NCCCn1ccnc1)C(=O)NCC1OCCN1S(=O)(=O)c1cc(F)ccc1F (centres undefined) | -10.1%
2 | C/C(=N\Nc1ccc([N+](=O)[O-])cc1)c1ccc(-n2nncc2C(C)(C)C)cc1 | -16%
3 | CC(=O)N(Cc1cccs1)C1CCOC(C)(C)C1 (centres undefined) | -7.2%
4 | N[C@@H](Cc1ccccc1)C(=O)N1CCC(C(=O)NCC(=O)Nc2ccc(F)cc2)CC1 | -6.7%
5 | Cc1ccc(S(=O)(=O)n2cnc3ccccc32)c(C)c1 | -4.2%
6 | CCOC(=O)c1ccc(NC(=O)c2nc[nH]c2C(=O)N[C@@H](CCCCNC(=O)OC(C)(C)C)C(=O)OC(C)(C)C)cc1 | 85.2% (active)
7 | COc1ccc(C2CC(c3cccc(OC)c3)=NN2c2ccc(S(N)(=O)=O)cc2)cc1 (centres undefined) | 18.6%
8 | Cc1ccc(Cl)c(OCC(=O)NN2CCN(C)CC2)c1 | -5.7%
9 | NC1=NC(=O)C2(COC(c3ccccc3Cl)OC2)S1 (centres undefined) | -3.8%
10 | CC1=C(C(=O)OCC2CCCCC2)C(c2ccc(F)cc2)NC(=O)N1 (centres undefined) | 17.2%
11 | Cc1cccc(N2C(=O)C3C(c4ccccc4)OC4(C(=O)c5ccccc5C4=O)C3C2=O)c1 (centres undefined) | -2.5%
12 | Cc1ccc(C)c2[nH]c(=O)c(CCNC(=O)CC(C)C)cc12 | -6.6%
13 | COc1cc2c(=O)n(C)c3ccccc3c2cc1OC | -3.2%
14 | CC[C@]12c3[nH]c4ccc(Cl)cc4c3CCN1C(=O)[C@@H](CC(=O)NCCCOC)C[C@@H]2C(=O)N1CCN(C(=O)C2CC2)CC1 | -5.2%
15 | CC[C@]12c3[nH]c4ccc(OC)cc4c3CCN1C(=O)C(CC(=O)NCc1ccco1)C[C@@H]2C(=O)N1CCN(C(=O)C2CC2)CC1 (some centres undefined) | -7.3%
16 | CC1(C)CC(=O)C(C2=NC(C)(C)Cc3ccccc32)=C(O)C1 | -7%
17 | Cc1ccc(N2C(=O)C3C(c4ccccc4)(C2=O)C3(c2ccccc2)c2ccccc2)cc1 (centres undefined) | 80.8% (active)
18 | Cc1cccc([C@@H]2[C@@H]3C(=O)N(Cc4ccccc4)C(=O)[C@@H]3[C@]3(Cc4ccc(Cl)cc4)C(=O)N(c4cccc(Cl)c4)C(=O)N23)c1 | 91.3% (active)
19 | O=C(NC(Nc1nc2ccc([N+](=O)[O-])cc2s1)(C(F)(F)F)C(F)(F)F)c1ccccc1 | 10.8%
20 | O=C(NCCC1=CCCCC1)c1ccc(Cl)c([N+](=O)[O-])c1 | 59.5% (active)
21 | Cc1c(C(=O)N2CCCC2)c(S(=O)(=O)NCC(C)c2ccccc2)c(C)n1C (centres undefined) | 2.1%
22 | Clc1ccc2c(c1)C1=C(C(c3ccncc3)O2)C(c2ccc(Br)cc2)n2ncnc2N1 (centres undefined) | 71.3% (active)
23 | CCc1ccc(C(=O)CSc2nnc(C)c(=O)[nH]2)cc1 | -4.7%
24 | Fc1ccc(-n2c(Cc3ccccc3)nnc2SCc2nc(-c3ccc(Cl)cc3)no2)cc1 | 52.6% (active)
25 | O=C(COC(=O)Cc1ccc([N+](=O)[O-])cc1)NC1CCCCCC1 | 22.7%
26 | CC/C(Cc1ccccc1)=N/NC(=O)CCn1nnc2ccccc21 | -8.1%
27 | O=C(/C=C/c1cccc([N+](=O)[O-])c1)NCCSCc1ccco1 | 55.4% (active)

Row | SMILES | inhibition
28 | CCOc1ccc2[nH]c(=S)sc2c1 | -1.4%
29 | CN1C(C(=O)NCc2ccco2)CC2Cn3c(nc4ccccc43)C21 (centres undefined) | -11.9%
30 | CC1c2nc3ccccc3n2C(CC(=O)NCCCN2CCOCC2)C(=O)N1Cc1ccccc1 (centres undefined) | -2.2%
31 | CCOC(=O)c1ccc(-c2ccc3ncnc(N(C)Cc4sccc4C)c3c2)o1 | 26.5%
32 | COc1ccc(NC(=O)CN2C(=O)CSc3ccc(S(=O)(=O)N4CCC(C)CC4)cc32)cc1 | 42.2%
33 | Nc1c(-c2cccc(Cl)c2)cnn1-c1cccc([N+](=O)[O-])c1 | 51.8% (active)
34 | Cc1c(Cl)c([N+](=O)[O-])nn1Cc1ccc(C(=O)N/N=C\c2cc(Cl)ccc2O)o1 | 36.1%
35 | Cc1ccc(C2=NN(C(=O)COc3ncnc4ccccc34)C(c3ccco3)C2)cc1 (centres undefined) | 8.9%
36 | CC(C)=CCc1ccc(O)c(=O)cc1C(C)C | -0.3%
37 | O=C(NC(=S)NC1CCS(=O)(=O)C1)c1cccc([N+](=O)[O-])c1 (centres undefined) | -3.5%
38 | O=C(N=C1SC2CS(=O)(=O)CC2N1c1ccccc1)c1ccccc1 (centres undefined) | 8.4%
39 | O=C(Nc1cccc(Cl)c1)c1cc([N+](=O)[O-])ccc1N1CCN(CCO)CC1 | 68.1% (active)
40 | CC(C)c1ccc2c(c1)c(SC(C)(C)C)c(CC(C)(C)C(=O)O)n2Cc1ccc(Cl)cc1 | 80.4% (active)
41 | CCCn1c(SCC(=O)Nc2ccc(C)c(S(=O)(=O)N3CCOCC3)c2)n[nH]c1=O | -3.3%
42 | CC(C)Oc1ccc(CN2CCC2(C)C(=O)NCc2ccc(C(F)(F)F)cc2)cc1 (centres undefined) | 34.4%
43 | Cc1ccc(S(=O)(=O)N2CC(C)N(S(C)(=O)=O)C2)cc1 (centres undefined) | -3.6%
44 | CN1CCN(S(=O)(=O)c2ccc(Nc3ccc(F)cc3)nc2)CC1 | -0.3%
45 | O=C(NCC(O)c1ccc([N+](=O)[O-])cc1)C1CCCCC1 (centres undefined) | -3.9%
46 | CC(=O)c1ccc(S(=O)(=O)N2CCN(c3nc4c(C)c(C)ccc4cc3C#N)CC2)cc1 | 61.5% (active)
47 | CC(C)[C@@H]1COC(c2cccc(C3=N[C@H](C(C)C)CO3)c2)=N1 | 1.1%
48 | CCN1CCN(c2ccc([N+](=O)[O-])cc2C(=O)c2ccc(Cl)cc2)CC1 | 24.4%
49 | CC(=O)c1cnc(-c2ccccc2)s1 | -1.4%
50 | O=C(CCl)N(Cc1cccc([N+](=O)[O-])c1)c1cccc(Cl)c1 | 15.2%
51 | CC(NC(=O)C1CCC(CNc2c(N3CCOCC3)c(=O)c2=O)CC1)c1ccccc1 (centres undefined) | 3.6%
52 | O=C(NCc1ccccc1)C1CCCN(c2nc3ccsc3c(=O)s2)C1 (centres undefined) | -1.5%
53 | Cc1ccccc1-c1nc(CS(=O)(=O)CC(=O)N2CCc3ccccc3C2)c(C)o1 | 10%
54 | Cc1ccc(NC(=O)CSc2nnc(CNC(=O)c3ccccc3F)o2)cc1 | -4.2%

Row | SMILES | inhibition
55 | COc1cc(NC(=O)C2=C(C)OCCS2)c(Cl)cc1C(=O)NCCN1CCN(C)CC1 | -10.2%
56 | COc1ccc(NS(=O)(=O)c2cc(NC(=O)c3ccc(S(=O)(=O)N(C)C)cc3)ccc2N2CCOCC2)cc1 | 88.6% (active)
57 | COCC1CCN(C(=O)C2CCC(=O)N(Cc3cccc(C(F)(F)F)c3)C2)CC1 (centres undefined) | -6.2%
58 | COCCn1c(SCC(=O)Nc2cc(Cl)ccc2OC)nc2c(c1=O)SC(C)C2 (centres undefined) | 20.2%
59 | COc1cc(/C=C/C(=O)Nc2ccc(OC)c(S(=O)(=O)N3CCOCC3)c2)ccc1OCC#N | -0.4%
60 | OC(CN1C2=NCCCN2c2ccccc21)c1ccc(Br)cc1 (centres undefined) | -4.6%
61 | CCOC1=C2[C@@H](CN(S(=O)(=O)c3ccc(C)cc3)[C@H]2c2ccccc2F)[C@H]2C(=O)N(Cc3ccccc3)C(=O)[C@H]2C1 | 35.8%
62 | Cc1cccc(CSc2nc3c(c(=O)n2C)SCC3)c1 | 12.5%
63 | CCOC(=O)N1CCN(Cc2nc3cc(NC(C)=O)ccc3n2C)CC1 | -7%
64 | CC(=O)c1c(C)[nH]c(C(=O)N2CCN(S(=O)(=O)c3ccc(F)c(F)c3)CC2)c1C | -3.9%
65 | Cc1ccc([C@H]2N[C@]3(CCCN(CC4CCCCC4)C3=O)[C@H]3C(=O)N(Cc4ccccc4)C(=O)[C@@H]23)cc1 | 21.4%
66 | CCN(CC)CCNC(=O)c1ccc(NS(=O)(=O)c2ccc3c(c2)OCCO3)cc1 | -4.3%
67 | O=C(NCc1ccco1)c1ccc(CS(=O)(=O)Cc2ccc(F)cc2)o1 | -5.6%
68 | CCCCCN(C(=O)CCC(=O)OCC(=O)NC1CCC(C)CC1)c1c(N)n(CCCC)c(=O)[nH]c1=O (centres undefined) | -3.8%
69 | O=[N+]([O-])c1cc(Br)c(O)c(/C=N/Nc2nc3ccccc3s2)c1 | 52.5% (active)
70 | CCc1nc2ccc(C(=O)N(C)Cc3ccco3)cn2c1N(C)C(=O)Cc1ccccc1 | -8%
71 | O=[N+]([O-])c1ccc(CN2CC(N3CCC(c4ccccc4)CC3)CS2(=O)=O)cc1 (centres undefined) | 69.8% (active)
72 | COc1ccc([C@@H]2[C@@H]3C(=O)N(C(C)(C)C)C(=O)[C@@H]3[C@]3(Cc4ccccc4)C(=O)N(c4cccc(Br)c4)C(=O)N23)cc1 | 89.7% (active)
73 | CC1(C)Cc2nc3sc4c(SCC(=O)NC(c5ccccc5)c5ccccc5)ncnc4c3cc2CO1 | -7.6%
74 | CCN(C(=O)CSc1ncnc2c1cnn2-c1ccccc1)C1CCS(=O)(=O)C1 (centres undefined) | 57.4% (active)
75 | COc1ccc(S(=O)(=O)Nc2ccc(F)cc2)c(C)c1C | 1.1%
76 | Cc1cc(C(F)F)nn1CC(=O)NC1CCCCCC1 | -5.3%
77 | CC(OC(=O)CNC(=O)c1cccc(F)c1)C(=O)NC1CCCCC1C (centres undefined) | -5.6%
78 | COc1ccc(CNC(=O)CCCn2nc(C)c([N+](=O)[O-])c2C)cc1 | 10.9%
79 | Nc1ccc(N=Nc2ccccc2Cl)c(N)n1 | 12%
